Screening results deposited in PubChem by The Scripps Research Institute Molecular Screening Center.
hcDAF-12 act: H. contortus DAF-12 activation, primary screen | activation, % at 6.8 µM | hit rate 1.4% among 370,000 | AID 652067 | HEK293 hcDAF-12 lit1-tk-luc reporter, luminescence; 0% DMSO, 100% Δ7-dafachronic acid;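 active = activation above the mean of all tested compounds plus 3 SD, cut at about 5.5% in these data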;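 also: 100% = response to 3 µM Δ7-dafachronic acid high control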
DAX1 inh-1: NR0B1 (DAX1) inhibition; hit rate 0.99% among 340,000; inhibition, % at 6.75 µM; HEK293 Gal4-DAX1 luciferase reporter, luminescence; AID 504766; P51843;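 active = inhibition above the mean over all tested compounds plus 3 SD, cut at about 4.2% in these data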;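 also: 0% = DAX1-transfected cells with DMSO and 100% = empty-vector control cells with DMSO; inhibition shows as a rise in luminescence from relieved DAX1 repression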
Target sequence (P51843 207-470 limits assumed): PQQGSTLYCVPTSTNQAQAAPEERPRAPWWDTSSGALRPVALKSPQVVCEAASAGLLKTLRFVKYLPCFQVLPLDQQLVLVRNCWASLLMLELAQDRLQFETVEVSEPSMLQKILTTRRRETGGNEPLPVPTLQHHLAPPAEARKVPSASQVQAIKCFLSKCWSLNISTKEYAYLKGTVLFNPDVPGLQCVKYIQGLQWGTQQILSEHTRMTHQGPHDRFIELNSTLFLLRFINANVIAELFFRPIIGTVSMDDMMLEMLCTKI
DAX1 inh-2: inhibitors of DAX1 repression of SF-1 activated StAR promoter | HEK293T StAR-luciferase reporter, SF-1/DAX-1 repression relief | inhibition, % at 6.8 µM | hit rate 1.1% among 370,000;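 active = inhibition above the mean over all tested compounds plus 3 SD, cut at about 3.6% in these data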;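 also: 0% = DAX-1 cells with DMSO and 100% = cells lacking DAX-1 with DMSO; higher inhibition means more luminescence from relief of DAX-1 repression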
hgDAF12 agonist: agonists of H. glycines DAF-12 nuclear receptor; HEK293 GAL4-hgDAF12 UAS-luciferase reporter, agonist luminescence; normalized to butyrate control; activation, % at 6.8 µM; hit rate 1.8% among 370,000; AID 687014;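 active = activation above a cutoff set at the mean of all screened compounds plus 3 SD, cut at about 10% in these data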;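 also: 0% = DMSO wells and 100% = sodium butyrate wells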
ssDAF-12 act: S. stercoralis DAF-12 activation, primary screen; hit rate 1% among 370,000; activation, % at 6.8 µM; HEK293 ssDAF-12/GRIP1 lit1-tk-luc reporter, luminescence; % of 3 µM dafachronic acid response;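 active = activation above the mean over all tested compounds plus 3 SD, cut at about 0.9% in these data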;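 also: 0% = DMSO-only wells and 100% = 3 µM delta7-dafachronic acid wells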
DAX1 conf: NR0B1 (human) inhibition, confirmation; shares compounds with DAX1 inh-2; HEK293T StAR-promoter luciferase reporter, SF-1/DAX-1 repression; inhibition, % at 6.8 µM; hit rate 87% among 2,400;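 active = inhibition above the average of every tested compound plus 3 SD, cut at about 3.8% in these data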;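 also: 0% = DAX-1 cells with DMSO and 100% = no DAX-1 control cells with DMSO; active compounds raise luminescence by relieving repression of the StAR reporter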
SF1 AF2mut Luc: counter-screen for DAX1 inhibitors: nonselective inhibitors with SF-1 AF2 mutant. inhibition, % at 6.8 µM. AID 652136. hit rate 78% among 2,400. HEK293 StAR-luciferase, luminescence. shares compounds with DAX1 inh-2;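 active = inhibition above the mean of all tested compounds plus 3 SD, cut at about 3% in these data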;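 also: 0% = DAX-1 transfected cells with DMSO and 100% = cells without DAX-1 with DMSO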
LXR ag: activates human LXR-beta, counter-screen for hcDAF-12 agonists; AID 743027; activation, % at 6.8 µM; 3,400 tested, under 10 active; shares compounds with hcDAF-12 act; HEK293 Gal4-LXR tk-luc reporter, luminescence, 24 h; normalized: DMSO 0%, positive control 100%;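 active = mean percent activation of the reporter above a cutoff set as the average over tested compounds plus their standard deviation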
Target sequence (P55055 whole entry, looked up, the tested form may be a part): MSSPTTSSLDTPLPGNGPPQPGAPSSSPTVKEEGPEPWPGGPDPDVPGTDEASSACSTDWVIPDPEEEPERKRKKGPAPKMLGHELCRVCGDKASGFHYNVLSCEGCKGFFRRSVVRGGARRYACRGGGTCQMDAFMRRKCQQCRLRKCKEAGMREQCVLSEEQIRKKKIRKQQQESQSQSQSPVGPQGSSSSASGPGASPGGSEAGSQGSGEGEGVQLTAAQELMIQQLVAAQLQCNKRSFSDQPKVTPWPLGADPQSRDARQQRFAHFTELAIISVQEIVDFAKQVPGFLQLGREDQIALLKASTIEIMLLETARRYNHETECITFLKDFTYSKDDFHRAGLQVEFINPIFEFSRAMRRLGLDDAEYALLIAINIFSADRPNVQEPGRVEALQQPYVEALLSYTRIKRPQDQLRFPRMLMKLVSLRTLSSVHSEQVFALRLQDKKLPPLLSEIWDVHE
hcDAF12 conf: confirmation of H. contortus DAF-12 agonists. shares compounds with hcDAF-12 act. activation, % at 6.8 µM. hit rate 61% among 3,400. HEK293 hcDAF-12 lit1-tk-luc reporter, luminescence; % of Δ7-dafachronic acid response;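 active = mean activation across triplicate tests above the threshold derived from the earlier primary screen, cut at about 5.5% in these data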;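 also: 0% = DMSO only wells and 100% = 3 µM Δ7-dafachronic acid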
hgDAF12 conf: hgDAF-12 agonism, confirmation assay; shares compounds with hgDAF12 agonist; HEK293 GAL4-hgDAF12 luciferase reporter, agonist mode; percent of butyrate response; activation, % at 6.8 µM; hit rate 80% among 3,300; AID 743050;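 active = mean activation over triplicate wells above the hit cutoff derived from the earlier primary screen, cut at about 11% in these data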;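 also: 0% = DMSO low control and 100% = 2 mM sodium butyrate high control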
LXRb DAF12 ctr: counter-screen for DAF-12 agonists: agonists of human LXR-beta | shares compounds with hgDAF12 agonist | activation, % at 6.8 µM | HEK293 Gal4-LXR luciferase reporter, 24 h | 3,300 tested, under 10 active;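 active = mean activation of the triplicate above a set limit carried over from the primary screen, none filed active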
An asterisk follows results filed as active; nt = not tested or not shown. Shown are actives, neighbours in structure and some others; about 4.1% of the full set was active somewhere.

SMILES | hcDAF-12 act | DAX1 inh-1 | DAX1 inh-2 | hgDAF12 agonist | ssDAF-12 act | DAX1 conf | SF1 AF2mut Luc | others
Cn1cccc1/C=C1/C(=O)NC(=O)N(C(C)(C)C)C1=O | -1 | 4.8* | -1 | -2 | -1 | nt | nt
COc1ccccc1N1CCN(CCc2ccccc2)CC1 | 4 | 1 | 0 | 6 | 1 | nt | nt
CC(=O)O[C@@]12CO[C@@H]1C[C@H](O)[C@@]1(C)C(=O)[C@H](O)C3=C(C)[C@@H](O)C[C@@](O)([C@@H](OC(=O)c4ccccc4)C12)C3(C)C (stereo partly drawn) | 0 | 4.3* | 1 | 1 | -1 | nt | nt
N=C1c2ccccc2CN1CC(=O)c1ccccc1 | 23* | 2 | 7.0* | 20* | 2.6* | 11* | 7.2* | LXR ag=1;hcDAF12 conf=7.3*;hgDAF12 conf=24*;LXRb DAF12 ctr=1
Cc1ccc2c(c1N)C(=O)c1ccccc1C2=O | 4 | 1 | 5.3* | 16* | 1 | 11* | 5.8* | hgDAF12 conf=13*;LXRb DAF12 ctr=1
CCC1(CC)COP(=O)(OCC(Cl)CCl)OC1 (stereo not drawn) | -1 | 1 | -1 | 0 | -1 | nt | nt
Cc1ccccc1NC(=O)N1Cc2ccccc2-n2nncc2C1 | 0 | 0 | 0 | 2 | -1 | nt | nt
Cc1cc2c(cc1C)NP(=S)(c1ccccc1)N2 | 8.0* | 0 | 11* | 19* | 1.2* | 13* | 8.4* | LXR ag=2;hcDAF12 conf=13*
O=C(N/N=C/c1c(O)n(C2CCCCC2)c(=S)[nH]c1=O)c1ccccc1 | 2 | 0 | 4.8* | 6 | -1 | 3 | 2
CNC(=O)Oc1ccc(-c2cn3cc(Cl)ccc3n2)cc1 | 6.4* | -1 | 6.1* | 14* | 1.6* | 9.8* | 3.5* | hgDAF12 conf=21*;LXRb DAF12 ctr=1
c1ccc2oc(-c3ccc4c(c3)CNCc3cnnn3-4)cc2c1 | 0 | nt | 5.0* | 9 | 0 | 7.0* | 4.6*
CCC1(O)CCC2C3CCC4=CC(=O)CCC4C3CCC21CC (stereo not drawn) | 0 | -1 | 0 | -1 | -1 | nt | nt
COc1ccc(NC(=S)NC(NC(=O)CF)C(Cl)(Cl)Cl)c([N+](=O)[O-])c1 (stereo not drawn) | 0 | -1 | 0 | 2 | -1 | nt | nt
Cc1ccc(-n2c(O)c(C=Nc3ccccc3N)c(=O)[nH]c2=O)cc1C | 7.8* | 1 | 4.4* | 10 | 1 | nt | nt | LXR ag=0;hcDAF12 conf=3
CC(C)(C)NC(=S)N1CCn2cccc2C1c1cccnc1 (stereo not drawn) | -1 | 2 | 0 | 5 | -2 | nt | nt
COC1CCC(OC2CC(C3(C)CCC4(CC(O)C(C)C(C(C)/C=C(\C)C(=O)C(C)CC(C)C(=O)O)O4)O3)OC3(OC(C4OC(O)(CO)C(C)CC4C)CC3C)C2C)OC1C (stereo not drawn) | -1 | 0 | 9.6* | -3 | -1 | -9 | -12
Cc1cc(OCC(=O)N2CCCN(C)CC2)ccc1Cl | 0 | 0 | 5.2* | 2 | 0 | 3 | 0
COc1cccc(NC(=O)N2CCC3(CC2)OCCO3)c1 | 0 | 1 | 2 | 4 | 0 | nt | nt
CCCCN1C(=O)C(C2c3ccccc3C(=O)N2Cc2ccccc2)C(=O)NC1=S (stereo not drawn) | 0 | -2 | 0 | 4 | -1 | nt | nt
CCC(N)Cc1c[nH]c2ccccc12 (stereo not drawn) | 7.2* | 0 | 0 | -1 | 0 | nt | nt | LXR ag=0;hcDAF12 conf=5
Cn1cc(C=O)c2nccnc21 | 2 | 2 | 0 | -1 | -1 | nt | nt
COC(=O)C1=C(c2c(C)noc2C)C[C@@H]2CC[C@H]1N2C(=O)N1CCC(C)CC1 | -1 | 1 | 0 | 0 | -1 | nt | nt
Cc1ccc2c(c1)NP(=S)(Oc1ccccc1)N2 (stereo not drawn) | 7.5* | 4.5* | 8.0* | 12* | 1.0* | 6.5* | 2.9* | LXR ag=0;hcDAF12 conf=3
Cc1cc(S(N)(=O)=O)ccc1N=Cc1c(O)n(-c2ccccc2)c(=O)[nH]c1=O | 1 | 3 | 0 | -2 | 0 | nt | nt
COC(=O)C1(N(C)c2ccccc2)CCN(Cc2ccccc2)CC1 | 2 | nt | 1 | 0 | -1 | nt | nt
SMILES | hcDAF-12 act | DAX1 inh-1 | DAX1 inh-2 | hgDAF12 agonist | ssDAF-12 act | DAX1 conf | SF1 AF2mut Luc | others
CC(C)Sc1nnc([C@@H](N)Cc2c[nH]c3ccccc23)o1 | 5 | 1 | 0 | 2 | -1 | nt | nt
Nc1c(C(=O)NCCCc2ccccc2)c2nc3ccccc3nc2n1Cc1cccs1 | 2 | -2 | -2 | -4 | 2.3* | nt | nt
C[C@H]1CCCC(=O)CCC/C=C/c2cc(O)cc(O)c2C(=O)O1 | -4 | 1 | -1 | -7 | -2 | nt | nt
Cc1ccc(N2Cc3ccccc3-n3nncc3C2)cc1 | -2 | nt | -1 | 1 | -1 | nt | nt
N=C1c2ccccc2CN1NC(=O)c1ccccc1 | -1 | 0 | 0 | 5 | 0 | nt | nt
CC1CN(CC(=O)c2ccccc2Cl)CC(C)O1 (stereo not drawn) | 1 | 1 | 0 | 4 | -1 | nt | nt
CC(C)C(CN1CCC(C)(c2cccc(O)c2)[C@@H](C)C1)NC(=O)C1Cc2ccc(O)cc2CN1 (stereo partly drawn) | 0 | nt | 0 | 4 | -1 | nt | nt
Cc1cccc2c1=NC(=O)/C(=C/c1c(O)[nH]c(=O)[nH]c1=O)C=2 | 5 | 1 | 0 | 0 | 0 | nt | nt
Clc1ccc([C@H]2CC3CCC2N3)cn1 (stereo partly drawn) | 2 | nt | 0 | 2 | -1 | nt | nt
CC(C)C(NC(=O)C(C(C)C)N(C)C)C(=O)N(C)C(C(=O)N1CCCC1C(=O)N1CCCC1C(=O)NCc1ccccc1)C(C)C (stereo not drawn) | 0 | 1 | 5.4* | -7 | 0 | 21* | -7
CC/C(=N\NC(=O)c1ccccc1)c1c(O)n(C2CCCCC2)c(=O)[nH]c1=O | 3 | 1 | 4.8* | 15* | -1 | 2 | 1 | hgDAF12 conf=2;LXRb DAF12 ctr=0
CSc1ccc(C(=O)C2CCCN(CCCn3cccn3)C2)cc1 (stereo not drawn) | -1 | 1 | 0 | 0 | -2 | nt | nt
CCOC(=O)[C@]12Cc3ccccc3[C@H]1N(CCC(=O)OC)C(=O)c1cc(OC)ccc12 | 2 | nt | 7.2* | -1 | -1 | 4.1* | 9.3*
